Measurements reported in PubChem BioAssay AID624330 (Southern Research Specialized Biocontainment Screening …, 2012).
The campaign covered roughly 340,000 compounds. About 2,100 (0.62%) were called active.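 The calls were made as follows: active = first-screen hits whose inhibition reached a set limit at any dose in the follow-up dose series; inconclusive = inhibition above the set first-screen limit but never retested; inactive = the rest.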 Not all results are given here. Results with a measured potency or affinity are listed apart.

Each compound was assayed against Rac GTPase-activating protein 1 (Homo sapiens) (UniProt Q9H0H5) (assay: MgcRacGAP GTPase-activating activity inhibitors, confirmation, biochemical, ADP Hunter fluorescence, primary and confirmatory (AID 624330;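 also: fluorescence reports GDP produced by GAP-driven GTP hydrolysis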)). Settings: MgcRacGAP-stimulated Rac1 GTP hydrolysis, at 30 µM, active compounds read high, GST-tagged Rac1 F28L mutant substrate.
Sequence of Rac GTPase-activating protein 1 (Homo sapiens) (Q9H0H5 whole entry, looked up): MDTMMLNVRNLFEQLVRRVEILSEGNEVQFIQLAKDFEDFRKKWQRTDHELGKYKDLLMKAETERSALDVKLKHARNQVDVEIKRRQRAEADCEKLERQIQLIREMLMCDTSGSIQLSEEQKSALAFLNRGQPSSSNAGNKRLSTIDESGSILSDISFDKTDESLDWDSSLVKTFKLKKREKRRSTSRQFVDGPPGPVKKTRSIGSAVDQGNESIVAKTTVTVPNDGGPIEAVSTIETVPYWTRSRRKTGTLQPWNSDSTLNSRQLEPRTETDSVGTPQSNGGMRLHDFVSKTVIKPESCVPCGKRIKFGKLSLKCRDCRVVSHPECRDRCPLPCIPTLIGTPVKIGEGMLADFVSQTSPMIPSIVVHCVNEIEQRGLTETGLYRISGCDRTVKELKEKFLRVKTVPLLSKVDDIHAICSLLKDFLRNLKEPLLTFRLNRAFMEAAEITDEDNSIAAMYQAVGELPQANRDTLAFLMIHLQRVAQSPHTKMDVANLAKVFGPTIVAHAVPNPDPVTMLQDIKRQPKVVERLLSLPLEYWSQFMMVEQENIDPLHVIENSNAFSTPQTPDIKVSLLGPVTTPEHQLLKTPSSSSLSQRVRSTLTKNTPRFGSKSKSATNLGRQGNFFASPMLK

inhibition, inactive:
NS(=O)(=O)c1ccc(CCNC(=O)c2ccc(Cl)nc2)cc1 4.85%
COC(=O)C[C@@H]1C[C@@H]2c3cc(NC(=O)NC4CCCCC4)ccc3O[C@@H]2[C@H](CO)O1 0.31%
CC(=O)c1ccc(N2CCN(C(=O)c3ccc(-c4ccccc4)cc3)CC2)cc1 6.62%
CN1c2cccc3cccc(c23)N(C)C1(C)C 17.8%
CN1c2cccc3cccc(c23)N(C)C1c1cccs1 29.9%
Cc1[nH]c2ccc(-c3n[nH]c(=S)n3Cc3ccccc3)cc2c1C 10.2%
c1ccc(-c2csc(NNC3=NCCCCC3)n2)cc1 -65.3%
COc1ccc(CNC(=O)c2ccc[nH]2)cc1Cl -1.95%
COc1cc(-c2n[nH]c(=S)n2-c2ccccc2C(F)(F)F)cc(OC)c1OC 0.91%
CCn1c(C)nc2cc(C(=O)NN=Cc3ccc([N+](=O)[O-])cc3)ccc21 8.03%
CCn1c(C)nc2cc(C(=O)N/N=C/c3ccccc3C)ccc21 4.28%
CCn1c(C)nc2cc(C(=O)N/N=C/c3cccc(OC)c3O)ccc21 15%
CCn1c(C)nc2cc(C(=O)N/N=C/c3ccc(O)c(O)c3O)ccc21 -97%
CCn1c(C)nc2cc(C(=O)N/N=C/c3ccc(N4CCOCC4)cc3)ccc21 9.18%
CCn1c(C)nc2cc(C(=O)N/N=C/c3ccccc3)ccc21 12.6%
O=C(O)CCCN1C(=O)c2ccc(Oc3cccc([N+](=O)[O-])c3)cc2C1=O 1.11%
Cc1ccc(OCC(=O)NNC(=O)c2ccco2)c(C)c1 8.22%
O=C(O)[C@H](CSCc1ccccc1)NS(=O)(=O)c1ccc(F)cc1 9.02%
CCCCn1c(SCC(=O)c2ccccc2)nc2ccsc2c1=O 9.24%
CCCCn1c(SCC(=O)Nc2cc(C)[nH]n2)nc2ccsc2c1=O 9.99%
C=CCn1c(SCC(=O)Nc2cc(C)on2)nc2sc(CC)cc2c1=O -5.28%
C=CCn1c(SCC(=O)NC2CC2)nc2sc(CC)cc2c1=O 2.06%
CN(Cc1ccccc1)C(=O)COC(=O)/C=C/c1ccco1 7.88%
Cc1ccc(NC(=O)Cn2nc(C(=O)O)c3ccccc3c2=O)cc1S(=O)(=O)N1CCOCC1 5.1%
COc1ccc2c(C)cc3nncn3c2c1 5.43%
COc1ccc2c(C)cc3nnnn3c2c1 7.23%
Nc1ccn([C@@H]2O[C@H](COS(=O)(=O)O)[C@@H](O)[C@H]2O)c(=O)n1 9.68%
COCC(C)NCc1cc(Br)ccc1OC (centres undefined) 26.2%
COc1cc(CNCc2cccc(OC)c2OC)cc(OC)c1 20.9%
COc1cccc(CNCc2cccc(Br)c2)c1OC 24.4%
COc1cccc(CNCc2ccccn2)c1OC 8.4%
COc1ccccc1CNCc1ccc(OC)c(OC)c1OC 20.1%
COCC(C)NCc1cccc(C)c1 (centres undefined) 5.01%
N#CCCn1cc(C(=O)Nc2ccc(C(=O)O)cc2)c(-c2ccc([N+](=O)[O-])cc2)n1 5.44%
O=C(C(=O)c1ccc(O)cc1)c1ccccc1 3.36%
O=C1Cn2c(nc3ccccc32)-c2ccccc2N1 1.15%
CCCCc1ccc(S(=O)(=O)NCCCN2CCCC2=O)cc1 6.42%
Cc1ccc(Cn2c(CCNc3nc(-c4ccc(Cl)c([N+](=O)[O-])c4)cs3)nc3cc(Cl)c(Cl)cc32)cc1 7.46%
CC(C)(C)OC(=O)C[C@H]1C/C=C\C[C@@H](CC(=O)N[C@@H](CO)Cc2ccccc2)C(=O)NC[C@H](c2ccccc2)OC1=O 2.19%
Cc1cn(C2CC(OC(=O)C(C)C)C(CO)O2)c(=O)[nH]c1=O (centres undefined) 6.43%
O=c1[nH]cn[nH]1 0.25%
CC(CCN(C)C)OC(=O)c1ccc(C(C)c2ccccc2)o1 (centres undefined) 1.78%
Brc1ccc2c(c1)OCCOCCOCCOCCOCCOCCO2 0.25%
Oc1c(Cl)cc(Cl)cc1C=Nc1ccc2c(c1)OCCO2 4.97%
Oc1c(Br)cc(Br)cc1C=Nc1ccc2c(c1)OCO2 15.4%
Brc1ccc2c(c1)OCCOCCOCCOCCOCCO2 8.26%
O=S(=O)(c1ccc(SCc2cccc(Cl)c2)nc1)N1CCCC1 2.55%
CC(=O)c1cccc(OC(=O)C2=CC=CN3CCS(=O)(=O)N=C23)c1 7.32%
COc1ccc2c(c1)c1nc3ccccc3nc1n2Cc1ccc(OC)c(OC)c1 8.38%
COc1cccc(CN(C)C(=O)Nc2cccc(C(F)(F)F)c2)c1OC -4.29%
Brc1ccc(OCc2nnc3n2CCC3)cc1 5.52%
O=C(COc1cccnc1[N+](=O)[O-])N1CCc2ccccc21 0.83%
CCN(CC)c1ccc(-c2c(C#N)c(N)nc(OC)c2C#N)cc1 -1.06%
COc1ccc(N=c2sc3ccccc3n2C)cc1 3.05%
Cn1c(=Nc2ccccc2)sc2ccccc21 4.04%
CCC(=NOCc1ccccc1)C(=O)NNS(=O)(=O)c1ccc(C)cc1 0.04%
COc1cc(/C=N/Nc2ccccc2C(F)(F)F)ccc1O 20.2%
COc1ccc(/C=N/NC(=O)c2ccc(-c3ccccc3)cc2)cc1O 25.4%
COc1cc(C(=O)N/N=C/c2ccc(OC(=O)c3ccccc3)c(OC)c2)ccc1O 25.2%
O=C(N/N=C/c1cccc(O)c1)c1ccc(-n2cnnn2)cc1 1.77%
COc1cc(C(=O)N/N=C/c2cn(Cc3cccc(F)c3)c3ccccc23)ccc1O 28.6%
COc1cc(C=NNc2nc3c([nH]2)c(=O)n(C)c(=O)n3C)ccc1O 12.7%
Nc1ccc(C(=O)N/N=C/c2cn(Cc3ccccc3)c3ccccc23)cc1 0.58%
O=C(N/N=C/c1ccc(F)cc1)c1ccc(-n2cnnn2)cc1 -4.33%
